Results filed as inconclusive are left out. Activity calls are given as the source filed them. Unless noted, calls come from the whole dose curve; as a rule, active = well fitted curve in the direction sought with a large enough effect; inconclusive = small, poorly fitted or top-dose-only effect, or another doubt; inactive = no such curve, though single readings can be large; an effect the other way counts as inactive or inconclusive.
Experiments:
[1] = biological target: T1, Hexokinase-4 (Homo sapiens) + Glucokinase regulatory protein (Homo sapiens) (UniProt P35557+Q14397); assay: qHTS assay for inhibitors of recombinant human GCK-GKRP interaction: ADP-Glo assay (AID 743206);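 note: plate controls were DMSO plus enzyme for no effect and no enzyme for full effect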
T1 sequence (P35557 whole entry, looked up): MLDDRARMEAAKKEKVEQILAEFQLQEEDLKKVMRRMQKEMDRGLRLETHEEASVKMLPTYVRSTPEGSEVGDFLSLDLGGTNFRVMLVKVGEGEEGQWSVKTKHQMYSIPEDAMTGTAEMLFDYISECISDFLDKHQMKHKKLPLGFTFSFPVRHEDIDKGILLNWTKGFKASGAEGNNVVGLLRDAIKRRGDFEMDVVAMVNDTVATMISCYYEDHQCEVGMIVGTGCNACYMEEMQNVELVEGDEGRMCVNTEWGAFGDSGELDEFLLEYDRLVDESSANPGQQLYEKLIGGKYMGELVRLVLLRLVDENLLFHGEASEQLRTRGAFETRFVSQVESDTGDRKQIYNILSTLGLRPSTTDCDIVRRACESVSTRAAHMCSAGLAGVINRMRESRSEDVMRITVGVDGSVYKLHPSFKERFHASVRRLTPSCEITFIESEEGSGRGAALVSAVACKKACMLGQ
T1 sequence (Q14397 whole entry, looked up): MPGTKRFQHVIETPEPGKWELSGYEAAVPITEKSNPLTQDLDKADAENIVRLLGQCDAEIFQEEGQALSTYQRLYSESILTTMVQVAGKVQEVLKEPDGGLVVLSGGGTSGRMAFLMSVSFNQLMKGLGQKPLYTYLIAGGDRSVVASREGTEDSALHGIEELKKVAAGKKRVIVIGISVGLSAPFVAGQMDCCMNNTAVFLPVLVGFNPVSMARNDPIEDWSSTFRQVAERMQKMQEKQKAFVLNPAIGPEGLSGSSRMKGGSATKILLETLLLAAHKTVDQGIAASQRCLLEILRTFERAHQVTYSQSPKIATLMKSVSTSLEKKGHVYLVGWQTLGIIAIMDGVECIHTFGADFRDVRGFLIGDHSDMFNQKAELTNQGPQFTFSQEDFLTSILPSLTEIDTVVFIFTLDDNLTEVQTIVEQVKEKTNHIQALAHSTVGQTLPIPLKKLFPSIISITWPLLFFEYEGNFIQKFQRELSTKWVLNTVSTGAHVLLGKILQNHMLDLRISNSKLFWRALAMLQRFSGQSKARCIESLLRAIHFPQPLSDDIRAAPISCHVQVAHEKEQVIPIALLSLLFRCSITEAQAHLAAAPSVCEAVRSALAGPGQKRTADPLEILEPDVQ
How it was run: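 GST-GCK and FLAG-GKRP (15 nM each in the dispensed mix, with 2 uM S6P) react with 0.4 mM ATP and 5 mM glucose (final) in Hepes pH 7.6 for 60 min at room temperature. ADP is measured by ADP-Glo luminescence.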

[2] = biological target: T1, Hexokinase-4 (Homo sapiens) + Glucokinase regulatory protein (Homo sapiens); assay: qHTS assay for inhibitors of recombinant human GCK-GKRP interaction: HTRF assay (AID 743207);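 note: 0% = DMSO with GCK present and -100% = DMSO wells lacking GCK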
How it was run: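 HTRF read-out (ex 320 nm; 615/665 nm emission) after 60 min RT equilibration of 5 nM GST-GCK, 5 nM FLAG-GKRP, 2 uM S6P, compound and anti-FLAG/anti-GST detection antibodies; signal normalized between DMSO wells with and without GCK.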

[3] = qHTS assay for measurement of the activity of small molecule inhibitors on Zika virus induced Caspase-3 activity in human iPSC derived neural progenitor cells (hNPCs) (AID 1224857); note: % of control where 0% means no effect; nearly all actives have a fitted effect of over 65% in size
How it was run: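 Pretreat hNPCs with compound 1 h; infect ZIKV 2 FFU/cell; 6 h 37 C, 5% CO2; Caspase-Glo 3/7, 30 min RT; luminescence; normalize to no-virus and virus-only wells.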

[4] = qHTS assay for measurement of the activity of small molecule inhibitors on Zika virus induced Caspase-3 activity in human astrocytoma cells (AID 1224859);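 note: plate controls were ZIKV-infected untreated cells for no effect and uninfected cells for full effect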
How it was run: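 Human SNB-19 astrocytoma cells in RPMI 1640 with 10% FBS receive compound one hour ahead of Zika virus at 2 FFU/cell. After 6 h infection, caspase-3/7 activity is detected by Caspase-Glo luminescence.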

[5] = Natriuretic polypeptide receptor (hNpr1) antagonism - Pilot counterscreen GloSensor control cell line (AID 1347045; calls by dose curve; note: % is set by controls: 0 for no effect and ±100 for the full control effect)
How it was run: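 HEK293 cGMP GloSensor cells preloaded 2 h with 2% GloSensor reagent, then compound 30 min before baseline luminescence read. Stimulated with 50 uM sodium nitroprusside, 20 min at room temperature, then read again; counterscreen for Npr1 antagonism.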

[6] = biological target: Atrial natriuretic peptide receptor 1 (Homo sapiens) (UniProt P16066); assay: Natriuretic polypeptide receptor (hNpr1) antagonism - Pilot screen (AID 1347049; calls by dose curve;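 note: agonist-evoked cGMP luminescence read 20 min after hNppA addition; % is set by controls: 0 for no effect and ±100 for the full control effect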)
Chain of Atrial natriuretic peptide receptor 1 (Homo sapiens) (P16066 whole entry, looked up): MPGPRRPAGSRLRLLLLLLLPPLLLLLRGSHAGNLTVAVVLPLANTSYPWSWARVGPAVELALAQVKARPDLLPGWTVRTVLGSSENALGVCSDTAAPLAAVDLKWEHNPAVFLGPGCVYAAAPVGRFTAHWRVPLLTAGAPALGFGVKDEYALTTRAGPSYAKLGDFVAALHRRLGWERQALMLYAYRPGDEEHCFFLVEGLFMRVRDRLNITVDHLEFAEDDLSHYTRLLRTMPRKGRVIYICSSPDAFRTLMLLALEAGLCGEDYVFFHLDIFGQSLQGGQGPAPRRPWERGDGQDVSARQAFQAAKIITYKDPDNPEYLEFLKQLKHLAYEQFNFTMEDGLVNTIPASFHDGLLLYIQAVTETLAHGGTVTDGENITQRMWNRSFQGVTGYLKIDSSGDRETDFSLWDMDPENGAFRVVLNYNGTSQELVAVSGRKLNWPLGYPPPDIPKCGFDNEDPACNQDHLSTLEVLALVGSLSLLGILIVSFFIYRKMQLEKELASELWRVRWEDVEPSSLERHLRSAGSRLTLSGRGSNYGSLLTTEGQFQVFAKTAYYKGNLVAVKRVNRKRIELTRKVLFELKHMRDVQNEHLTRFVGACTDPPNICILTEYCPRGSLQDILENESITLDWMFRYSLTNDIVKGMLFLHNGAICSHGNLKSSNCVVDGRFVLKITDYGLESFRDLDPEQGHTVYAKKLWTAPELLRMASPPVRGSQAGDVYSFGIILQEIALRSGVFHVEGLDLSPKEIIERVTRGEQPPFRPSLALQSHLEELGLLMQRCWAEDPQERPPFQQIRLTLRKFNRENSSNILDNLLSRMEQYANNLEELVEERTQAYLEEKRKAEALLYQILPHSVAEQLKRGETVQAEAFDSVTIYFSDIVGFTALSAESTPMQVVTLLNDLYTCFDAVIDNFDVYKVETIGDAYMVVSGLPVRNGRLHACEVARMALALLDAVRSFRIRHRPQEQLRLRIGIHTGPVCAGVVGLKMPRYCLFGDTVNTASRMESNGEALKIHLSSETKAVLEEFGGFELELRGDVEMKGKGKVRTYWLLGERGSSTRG
How it was run: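 HEK293 cells expressing hNpr1 and GloSensor cGMP luciferase, 1500/well, loaded with 2% GloSensor reagent 2 h, compound 30 min at room temperature; luminescence read before and 20 min after 0.1 nM hNppA stimulation.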

[7] = biological target: Atrial natriuretic peptide receptor 2 (Homo sapiens) (UniProt P20594); assay: Natriuretic polypeptide receptor (hNpr2) antagonism - Pilot subtype selectivity assay (AID 1347050; calls by dose curve; note: % is set by controls: 0 for no effect and ±100 for the full control effect)
Chain of Atrial natriuretic peptide receptor 2 (Homo sapiens) (P20594 whole entry, looked up): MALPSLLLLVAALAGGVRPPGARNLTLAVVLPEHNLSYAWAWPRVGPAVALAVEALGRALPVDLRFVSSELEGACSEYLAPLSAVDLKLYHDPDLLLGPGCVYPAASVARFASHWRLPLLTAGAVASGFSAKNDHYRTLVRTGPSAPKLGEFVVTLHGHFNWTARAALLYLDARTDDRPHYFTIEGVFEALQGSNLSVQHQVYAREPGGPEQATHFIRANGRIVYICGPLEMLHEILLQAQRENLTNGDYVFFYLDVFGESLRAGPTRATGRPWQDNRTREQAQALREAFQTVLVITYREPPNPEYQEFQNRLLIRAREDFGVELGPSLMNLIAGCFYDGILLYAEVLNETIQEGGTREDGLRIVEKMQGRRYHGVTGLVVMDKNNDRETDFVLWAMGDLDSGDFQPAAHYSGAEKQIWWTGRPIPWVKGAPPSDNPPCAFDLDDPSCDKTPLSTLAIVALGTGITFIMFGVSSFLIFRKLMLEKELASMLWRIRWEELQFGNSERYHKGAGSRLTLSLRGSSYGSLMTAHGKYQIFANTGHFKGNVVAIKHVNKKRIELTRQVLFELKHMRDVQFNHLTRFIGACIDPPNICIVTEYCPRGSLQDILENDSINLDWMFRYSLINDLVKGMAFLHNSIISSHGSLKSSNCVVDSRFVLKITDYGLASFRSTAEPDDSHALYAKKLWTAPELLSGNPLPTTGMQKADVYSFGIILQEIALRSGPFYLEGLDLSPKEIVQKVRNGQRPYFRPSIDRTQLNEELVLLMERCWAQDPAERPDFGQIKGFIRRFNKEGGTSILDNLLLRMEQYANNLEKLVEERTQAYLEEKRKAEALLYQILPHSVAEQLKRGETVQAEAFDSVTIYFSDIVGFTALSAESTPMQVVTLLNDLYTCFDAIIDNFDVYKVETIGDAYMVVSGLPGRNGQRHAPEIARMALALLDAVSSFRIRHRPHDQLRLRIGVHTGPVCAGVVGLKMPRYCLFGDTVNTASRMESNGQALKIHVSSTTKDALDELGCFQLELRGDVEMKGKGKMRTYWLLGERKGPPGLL
How it was run: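 HEK293 cells expressing hNpr2 and a GloSensor cGMP luciferase sensor, 1500/well, preloaded 2 h with 2% GloSensor reagent, compound 30 min, then 1 nM hNppC for 20 min. Antagonism from luminescence after versus baseline pre-read; LOPAC in 1:5 titrations.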

[8] = biological target: T1, Hexokinase-4 (Homo sapiens) + Glucokinase regulatory protein (Homo sapiens); assay: qHTS assay for inhibitors of recombinant human GCK-GKRP interaction: Diaphorase-coupled assay (AID 743205)
How it was run: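 Resorufin fluorescence (525/590 nm), read each minute over 30 min, reports GCK activity coupled via G6PDH and diaphorase. Reaction: 10 nM GST-GCK, 10 nM FLAG-GKRP, 5 mM glucose, 0.4 mM ATP, 0.15 mM NADP+, 0.1 mM resazurin.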

[9] = qHTS Assay for Identifying Gametocytocidal Compounds (AID 743244); note: potency is the fitted concentration of half-maximal effect;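 for max response: % is set by controls: 0 for no effect and ±100 for the full control effect; actives lower the fluorescent signal which means gametocytes are killed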; settings: P. falciparum 3D7 stage III-V gametocytes, alamarBlue, 72 h; max response: stronger effect = lower value
How it was run: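 Compounds are pinned into medium, gametocytes (stage III–V, 3D7, 20,000 cells/well) added, and plates held 72 h at 37 °C in 5% CO2. AlamarBlue follows for 24 h before fluorescence reading.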

[10] = qHTS profiling for inhibitors of Plasmodium falciparum (3D7) proliferation (AID 743322);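 note: infected erythrocytes exposed to compound for 72 h before lysis; 100% = DMSO vehicle wells and 0% = 0.29 µM artemisinin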; settings: P. falciparum 3D7 proliferation; at 28.7 µM (top of the series)
How it was run: (§1)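 Erythrocytes infected with P. falciparum (0.3% parasitemia, 2.5% hematocrit) incubated with compounds 72 h at 37 C, 5% CO2. Lysis with saponin/Triton buffer containing SYBR Green I, overnight at room temperature in the dark; DNA fluorescence (485/535 nm) normalised to 0.29 uM artemisinin and DMSO.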

[11] = qHTS profiling for inhibitors of Plasmodium falciparum (DD2) proliferation (AID 743323; call rule not given here); settings: lower = more inhibition; at 28.7 µM (top of the series)
How it was run: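 1536-well qHTS; infected RBCs 0.3% parasitemia/2.5% Hct final; cpd 72 h 37 C 5% CO2; lysis buffer + SYBR Green I, o/n RT dark; FI 485/535; norm. to 0.29 uM artemisinin and DMSO, plate-stack corrected.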

[12] = qHTS profiling for inhibitors of Plasmodium falciparum (HB3) proliferation (AID 743324); settings: Plasmodium falciparum HB3 blood-stage proliferation; at 28.7 µM (top of the series);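 note: 100% = DMSO vehicle wells and 0% = artemisinin-treated control wells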
How it was run: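 P. falciparum HB3 grown in erythrocytes (0.3% parasitemia, 2.5% hematocrit final) with compound for 72 h at 37 C, 5% CO2. Parasite DNA detected by SYBR Green after saponin/triton lysis overnight; normalized to 0.29 uM artemisinin and DMSO.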

[13] = qHTS profiling of the MIPE4 collection as inhibitors of Plasmodium falciparum (3D7) proliferation (AID 743344; call rule not given here;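 note: scaled between DMSO vehicle wells and 0.29 µM artemisinin as full inhibition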); settings: P. falciparum 3D7 in erythrocytes, SYBR Green DNA fluorescence, 72 h; at 28.5 µM (top of the series)
How it was run: as §1

[14] = qHTS profiling of the MIPE4 collection as inhibitors of Plasmodium falciparum (DD2) proliferation (AID 743345; call rule not given here); settings: P. falciparum Dd2 in erythrocytes, SYBR Green DNA, 72 h; at 28.5 µM (top of the series)
How it was run: as §1

[15] = qHTS profiling of the MIPE4 collection as inhibitors of Plasmodium falciparum (DD2) proliferation (Rep 2) (AID 743346; call rule not given here); settings: P. falciparum Dd2 in erythrocytes, SYBR Green DNA, 72 h; at 28.5 µM (top of the series)
How it was run: as §1

[16] = qHTS profiling of the MIPE4 collection as inhibitors of Plasmodium falciparum (HB3) proliferation (AID 743347; call rule not given here;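 note: plate controls were DMSO vehicle wells for no effect and artemisinin wells for full effect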); settings: P. falciparum HB3 in erythrocytes, SYBR Green DNA, 72 h; at 28.5 µM (top of the series)
How it was run: as §1

[17] = qHTS assay for cell viability of HEK293 cells (AID 743288); settings: ATP luminescence (CellTiter-Glo), 18 h; max response: stronger effect = lower value; note: % is set by controls: 0 for no effect and ±100 for the full control effect; nearly all actives have a fitted effect of over 50% in size
How it was run: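 Environmental chemicals tested in qHTS format against parental HEK293 cells; 18 h treatment, 37 C; read-out ATP luminescence (CellTiter-Glo), 30 min RT development.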

[18] = qHTS assay for cell viability of the p53RE-bla HCT-116 cell line (AID 743292); note: potency is the fitted concentration of half-maximal effect; nearly all actives have a fitted effect of over 55% in size
How it was run: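 ATP-based luminescence, 16 h compound exposure at 37 C, p53RE-bla HCT-116 cells at 4,000/well.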

N[C@H](C(=O)O)[C@H](Cc1ccccc1)C(=O)O
inactive: Potency [1] | Potency [2] | Potency [3] | Potency [4] | Potency [5] | Potency [6] | activity change, negative = inhibition [7] -2% [at 1.53 µM]

Nc1ncnc2c1ncn2C1CCCO1 (stereo unspecified)
inactive: Potency [8] | Potency [1] | Potency [2] | max response [9] -5.04% | Potency [3] | Potency [4] | Potency [5] | Potency [6] | Potency [7]

CCCCC[C@H](CC(=O)NO)C(=O)N[C@H](C(=O)N1CCC[C@H]1CO)C(C)C
inactive: Potency [8] | Potency [1] | Potency [2] | max response [9] 14.1% | Potency [3] | Potency [4] | Potency [5] | Potency [6] | Potency [7]

O=c1[nH]ccc2c(O)cccc12
inactive: Potency [1] | Potency [2] | max response [9] 22.6% | Potency [3] | Potency [4] | Potency [5] | Potency [6] | Potency [7]

CCCCCCC(=O)OC1CC(C)(C)NC(C)(C)C1
inactive: Potency [8] | Potency [1] | Potency [2] | max response [9] -4.67% | Potency [3] | Potency [4] | Potency [5] | Potency [6] | Potency [7]

C=CCN1CCc2cc(O)c(O)cc2C(c2ccccc2)C1 (stereo unspecified)
inactive: Potency [1] | Potency [2] | Potency [3] | Potency [4] | Potency [5] | Potency [6] | Potency [7]

O=C(O)c1cc2cc(F)ccc2[nH]1
inactive: Potency [1] | Potency [2] | Potency [3] | Potency [4] | Potency [5] | Potency [6] | Potency [7]

O=C(O)Cc1c[nH]c2ccc(O)cc12
inactive: Potency [1] | Potency [2] | max response [9] -2.34% | Potency [3] | Potency [4] | Potency [5] | Potency [6] | Potency [7]

Cc1ccc([N+](=O)[O-])cc1S(=O)(=O)N(C)C
inactive: Potency [8] | Potency [1] | Potency [2] | max response [9] 4.81% | Potency [3] | Potency [4] | Potency [5] | Potency [6] | Potency [7]

C=C(C)C1CC=C(C(=O)O)CC1 (stereo unspecified)
inactive: Potency [8] | Potency [1] | Potency [2] | max response [9] 19.6% | Potency [3] | Potency [4] | Potency [5] | Potency [6] | Potency [7]

COC(=O)C(C)(N)Cc1ccc(O)cc1 (stereo unspecified)
inactive: Potency [8] | Potency [1] | Potency [2] | max response [9] 7.17% | Potency [3] | Potency [4] | Potency [5] | Potency [6] | Potency [7]

COc1ccc2c(c1)CCC1C2CC[C@@]2(C)C1CC[C@@H]2NCCCCCCN1C(=O)C=CC1=O (stereo partly specified)
inactive: Potency [1] | Potency [2] | Potency [3] | Potency [4] | Potency [5] | Potency [6] | Potency [7]

NS(=O)(=O)c1cccc2c1c([N+](=O)[O-])cc1nc(O)c(O)nc12
inactive: Potency [1] | Potency [2] | max response [9] 24.6% | Potency [3] | Potency [4] | Potency [5] | Potency [6] | Potency [7]

Cc1cccc(C)c1OCC(N)C(C)C (stereo unspecified)
-0.0097%: remaining proliferation (% of control), lower = more inhibition [12]
inactive: Potency [8] | Potency [1] | Potency [2] | Potency [3] | Potency [4] | Potency [5] | Potency [6] | Potency [7]
-0.502%: remaining parasite growth % (stronger effect = lower value) [10]
active: Potency [9] 23.5 µM
-0.0581%: activity, percent of control [11]

NC1CONC1=O (stereo unspecified)
106%: growth, % of control [16]
94.2%: parasite growth, % of DMSO control [13]
78.4%: parasite growth, % of control (lower = inhibition) [15]
99.7%: parasite growth remaining, % of DMSO control (lower = more inhibition) [14]
inactive: Potency [8] | Potency [1] | Potency [2] | max response [9] 13.9% | Potency [3] | Potency [4] | Potency [5] | Potency [6] | Potency [7]

O=C(O)C1=CCCNC1
inactive: Potency [8] | Potency [1] | Potency [2] | max response [9] 15% | Potency [3] | Potency [4] | Potency [5] | Potency [6] | Potency [7]

CC#CCOC(=O)c1c(C)nc2sc3c(c2c1N)CCC(O)C3 (stereo unspecified)
inactive: Potency [8] | Potency [1] | max response [9] -7.3% | Potency [3] | Potency [4] | Potency [5] | Potency [6] | Potency [7]

CC(C)(C)NCC(O)COc1cccc2[nH]c(=O)[nH]c12 (stereo unspecified)
inactive: Potency [8] | Potency [1] | Potency [2] | max response [9] 25.5% | Potency [3] | Potency [4] | Potency [5] | Potency [6] | Potency [7]

CCCc1c(-c2ccc(O)cc2)nn(-c2ccc(O)cc2)c1-c1ccc(O)cc1
inactive: Potency [8] | Potency [1] | Potency [2] | max response [9] 23.6% | max response [17] -10.3% | Potency [3] | Potency [4] | Potency [5] | Potency [6] | Potency [7]
active: Potency [18] 70.8 µM

Cc1nc(N=Nc2ccc(S(=O)(=O)O)cc2S(=O)(=O)O)c(COP(=O)(O)O)c(C=O)c1O
93.6%: growth, % of control [16]
98.1%: parasite growth, % of DMSO control [13]
100%: parasite growth remaining, % of DMSO control (lower = more inhibition) [14]
213%: parasite growth, % of control (lower = inhibition) [15]
inactive: Potency [8] | Potency [1] | Potency [2] | max response [9] 14.8% | Potency [3] | Potency [4] | Potency [5] | Potency [6] | Potency [7]

O=c1cc(-c2ccccc2)[nH]c2nc(Cl)ccc12
inactive: Potency [8] | Potency [1] | max response [9] -6.09% | Potency [3] | Potency [4] | Potency [5] | Potency [6] | Potency [7]

N=S(=O)(O)Cc1noc2ccccc12
inactive: Potency [8] | Potency [1] | Potency [2] | max response [9] 7.99% | Potency [3] | Potency [4] | Potency [5] | Potency [6] | Potency [7]

C/C(=C\c1ccc(C(=O)O)cc1)c1ccc2c(c1)C(C)(C)CCC2(C)C
active: Potency [18] 39.8 µM
inactive: Potency [8] | Potency [1] | Potency [2] | max response [17] -16.6% | Potency [3] | Potency [4] | Potency [5] | Potency [6] | Potency [7]

CC(N)(C(=O)O)c1ccc(C(=O)O)cc1 (stereo unspecified)
inactive: Potency [1] | Potency [2] | max response [9] 12% | Potency [3] | Potency [4] | Potency [5] | Potency [6] | Potency [7]
